Source: PubChem (Broad Institute)
Not all results are given here.
aSyn UTR act: Activators working through SNCA 5'UTR binding (MLPCN); activity score, % (tested at 7.5 µM), hits read low; 7.1% of 300,000 active; alpha-synuclein 5'UTR reporter, activators screen; AID 1814; in the data active = activity score below about -60%
* marks the source's active call; other numbers are inactive results.

SMILES	aSyn UTR act
Oc1ccccc1/C=C/c1noc(-c2ccccc2O)n1	-218*
O=C(N/N=C\c1ccc(Cl)s1)c1cccs1	-67*
COc1ccc(-c2cc(C(=O)N3CCCCCC3)no2)cc1OC	-124*
NC(=O)c1cccnc1Nc1cccc([N+](=O)[O-])c1	-109*
Cc1cc(C)cc(NC(=O)/C=C/c2ccc([N+](=O)[O-])s2)c1	-244*
Cc1cc(Cl)ccc1Nc1ncccc1C(N)=O	-154*
Cc1onc(-c2ccccc2Cl)c1C(=O)N1CCN(c2cccc(Cl)c2)CC1	67
Cc1ccc(NC(=O)Nc2cccs2)c(Cl)c1	-201*
COCCn1ccc2c(OCC(=O)Nc3cc(OC)ccc3OC)cccc2c1=O	-62*
COc1cccc(C(=O)c2cc3cc(Cl)ccc3[nH]2)c1	-147*
CC(C)C1COC(c2cccc3ccccc23)=N1 (centres undefined)	-115*
Cc1cc(NC(=O)c2ccccc2)ncc1NC(=O)c1cccs1	-103*
O=C1c2ccccc2C(=O)N1CCOc1ccccc1	-96*
Cc1cc(=O)oc2cc(NC(=O)c3cccc(Br)c3)ccc12	-166*
Nc1nnc(-c2ccc(Cl)cc2Cl)s1	-108*
O=C(/C=C/c1ccccc1)c1c[nH]c2ccccc12	-98*
COc1ccc(/C=C(\CC(=O)O)c2nc3ccccc3o2)cc1	-109*
COc1ccc2c(c1)C(C)=CC(C)(C)N2S(=O)(=O)c1ccc(NC(C)=O)cc1	71
O=C(CCOc1ccccc1F)N1CCN(c2ccccc2O)CC1	-75*
N#CC(C(=O)C12CC3CC(CC(C3)C1)C2)c1nc2ccccc2[nH]1 (centres undefined)	-74*
CCOCCOC(=O)C1=C(C)Nc2ccc(C)cc2S1	-92*
COc1ccc2[nH]c3c(C)c4ccncc4c(C)c3c2c1	109
O=S(=O)(Cc1cc(-c2ccccc2Cl)no1)c1ccccc1	-130*
Cc1ccc(N=Cc2c(O)[nH]c3ccccc23)c([N+](=O)[O-])c1	-169*
O=C(NN=C1c2ccccc2-c2ccccc21)c1ccccn1	-134*
SMILES	aSyn UTR act
Cc1nc2sc(C(=O)c3ccccc3)c(N)c2c(C)c1C	-68*
O=C(N/N=C/c1cc2c(cc1Br)OCO2)c1c[nH]c2ccccc12	-82*
COc1ccccc1NC(=O)COc1ccc2c(c1)OCO2	-76*
Cc1cc(C)c2cc(CN(CC3CCCO3)S(=O)(=O)c3ccc4c(c3)OCCO4)c(=O)[nH]c2c1 (centres undefined)	-94*
O=C(COc1ccc([N+](=O)[O-])cc1)Nc1nc(-c2ccccn2)cs1	57
COn1c(-c2ccc(Cl)cc2)nc2ncccc21	-107*
Cc1ccc(NC(=O)Cn2nnc3ccccc32)cc1	-176*
O=C(Nc1ccc(N=Nc2ccccc2)cc1)c1ccccc1Cl	-170*
Cc1ccc(Nc2nc(N)nc(CSC(=S)N3CCOCC3)n2)cc1	-127*
CCS(=O)(=O)N1Cc2ccccc2CC1C(=O)Nc1nc2ccccc2[nH]1 (centres undefined)	-101*
COCCNC(=S)N/N=C(\C)c1cc2ccccc2o1	-117*
S=C(NCc1ccccc1)NNc1nc2ccccc2[nH]1	-74*
Oc1ccccc1N=Nc1nc(-c2ccccc2)c(-c2ccccc2)[nH]1	107
CCOC(=O)CSc1nc2ccc(C)cc2cc1C#N	-172*
CC(NC(=O)NC(=O)c1ccc(Cl)cc1Cl)C1CC1 (centres undefined)	-70*
CCC(=O)c1cn(CC(=O)NCc2ccco2)c2ccccc12	-65*
CCN(CC)c1ccc(/C=N/NC(=S)NC)c(O)c1	-94*
Cc1ccc(C(=O)N/N=c2\sc3ccccc3n2C)cc1	-62*
COc1cccc(NC(=O)c2c(C)nn(-c3ccccc3)c2Cl)c1	-137*
c1ccc(Cc2nnc(-c3ccccc3)o2)cc1	-120*
Cc1cc(NC(c2ccc(Cl)cc2)c2ccc3cccnc3c2O)no1 (centres undefined)	85
Brc1ccc(-c2nc(-c3ccncc3)no2)cc1	-184*
COC(=O)c1ccc(NC(=S)Nc2ccccn2)cc1	-171*
CCOc1ccc(NC(=O)c2ccc3snnc3c2)cc1	-120*
Oc1cccc(Nc2ncnc3c2oc2ccccc23)c1	-134*
SMILES	aSyn UTR act
COc1ccc(/C=C/C(=O)Nc2cc(C(F)(F)F)ccc2Cl)cc1	-62*
CC(C)CC(=O)Nc1ccc2nn(-c3ccccc3)nc2c1	-178*
CC1(C)CC(=O)c2sc(N3CCCCC3)nc2C1	-91*
O=C(Nc1cccc([N+](=O)[O-])c1)c1ccc2ccccc2c1O	-128*
Clc1ccccc1OCc1nnc(-c2ccccc2)o1	-109*
C(=N\Nc1nc2ccccc2[nH]1)/c1ccncc1	-147*
Cc1ccc(C(=O)NC2=NCCS2)cc1	-118*
Nc1nc(CCOc2ccc(F)cc2)cs1	-112*
COCc1nnc(NC(=O)c2cccc(NC(=O)C(C)C)c2)s1	-73*
CSc1nn(-c2ccc(C(=O)OCC(=O)NC(=O)NC(C)C)cc2)c(=S)s1	-69*
O=C(Nc1ccc(OC(F)(F)F)cc1)c1ccc2nccnc2c1	-112*
